Assay [1] in a line: NCI Yeast Anticancer Drug Screen. Data for the rad50 strain (AID 155).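 Also: 0% = growth of vehicle-only cultures of the same strain.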 Particulars: S. cerevisiae rad50 strain growth inhibition, hits give high values. The essentials: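 DNA repair mutant yeast, compound exposure, growth read-out; inhibition is taken relative to vehicle.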
Assay [2] can be described thus: NCI Yeast Anticancer Drug Screen. Data for the mec2-1 strain (AID 157). Particulars: S. cerevisiae mec2-1 strain, hits give high values. The essentials: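 Strain: mec2-1 (DNA repair/cell cycle alteration). Compound exposure, then growth measured; inhibition expressed relative to vehicle.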
Assay [3] is described as follows: NCI Yeast Anticancer Drug Screen. Data for the sgs1 mgt1 strain (AID 161).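 Also: 0% = growth of cultures given vehicle only.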 Particulars: S. cerevisiae sgs1 mgt1 strain, hits give high values. Summed up: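 Test agents were incubated with a DNA-repair-mutant yeast strain. Growth was then read and compared against vehicle-treated controls.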
Assay [4] can be described thus: NCI Yeast Anticancer Drug Screen. Data for the cln2 rad14 strain (AID 165).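 Also: 0% = growth equal to vehicle treated cultures.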 As to conditions: S. cerevisiae cln2 rad14 strain, hits give high values. Summed up: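 Compounds are applied to the cln2 rad14 yeast strain, and growth is then compared with that of vehicle-treated cultures to give inhibition.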
Assay [5] in a line: NCI Yeast Anticancer Drug Screen. Data for the bub3 strain (AID 167). Particulars: S. cerevisiae bub3 mutant strain, hits give high values. The essentials: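 In this screen, a yeast mutant lacking normal mitotic checkpoint function is challenged with compound. Relative growth versus vehicle gives the inhibition value.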
A short description of assay [6]: NCI Yeast Anticancer Drug Screen. Data for the mlh1 rad18 strain (AID 175). As to conditions: S. cerevisiae mlh1 rad18 strain growth inhibition, hits give high values. Summed up:
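Read-out is yeast growth inhibition, calculated against vehicle-only controls. The compound was applied to a strain engineered with DNA damage repair alterations.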

[7] abbreviates: at 5.0 µM (retest, dose inferred, filed as 0.5).
The mark [8] stands for this setting: at 50.0 µM (retest, dose inferred, filed as 5.0).

Compounds without any hit were thinned out: in the full panel of roughly 79,000, 15% have a hit. Unmarked numbers belong to inactive results. Calls of active or inactive are those of the source. Rule as the data show it: active = growth inhibition above about 70%; inactive = the rest.

Take `C=C1C(=O)OC2CC1C(OC(=O)/C=C/c1ccccc1)C/C(C)=C/CC/C(C)=C/CCC2(C)O` (stereo not given): the growth inhibition in assay [1] (setting [7]) is 50%; in assay [1] (setting [8]), 93% (active); in assay [1] (at 50.0 µM), 82.8% (active); in assay [2] (setting [7]), 54%; in assay [2] (setting [8]), 96% (active); in assay [2] (at 50.0 µM), 81.7% (active). Moreover, the growth inhibition in assay [3] (setting [7]) was 60%; in assay [3] (setting [8]), 95% (active); in assay [3] (at 50.0 µM) it was 84.8% (active); in assay [4] (setting [7]), 84% (active); in assay [4] (setting [8]), 95% (active); in assay [4] (at 50.0 µM), 83% (active). Besides, the growth inhibition was 88% (active) in assay [5] (setting [7]); 95% (active) in assay [5] (setting [8]); 80% (active) in assay [5] (at 50.0 µM); 77% (active) in assay [6] (setting [7]); 94% (active) in assay [6] (setting [8]); 75.9% (active) in assay [6] (at 50.0 µM).

Turning to `O=[N+]([O-])/C(=C/c1ccccc1)c1ccccc1`, the growth inhibition in assay [1] (setting [7]) was 99% (active); in assay [1] (setting [8]), 99% (active); in assay [1] (at 50.0 µM), 99.6% (active); in assay [2] (setting [7]) it was 100% (active); in assay [2] (setting [8]), 99% (active); in assay [2] (at 50.0 µM), 99.7% (active). For the same molecule, the growth inhibition is 99% (active) in assay [3] (setting [7]); 97% (active) in assay [3] (setting [8]); 99.7% (active) in assay [3] (at 50.0 µM); 99% (active) in assay [4] (setting [7]); 99% (active) in assay [4] (setting [8]); 98.7% (active) in assay [4] (at 50.0 µM). Moreover, the growth inhibition in assay [5] (setting [7]) is 100% (active); in assay [5] (setting [8]), 99% (active); in assay [5] (at 50.0 µM), 99.5% (active); in assay [6] (setting [7]), 99% (active); in assay [6] (setting [8]) it was 99% (active); in assay [6] (at 50.0 µM), 99.5% (active).

Regarding `COC(=O)c1ccc(=O)c2nc3/c(=C/O)c(O)cc(=O)c3[nH]c12`, the growth inhibition is 98% (active) in assay [1] (setting [7]); 92% (active) in assay [1] (setting [8]); 90% (active) in assay [1] (at 50.0 µM); 99% (active) in assay [2] (setting [7]); 94% (active) in assay [2] (setting [8]); 92.1% (active) in assay [2] (at 50.0 µM). For the same molecule, the growth inhibition in assay [3] (setting [7]) was 99% (active); in assay [3] (setting [8]), 97% (active); in assay [3] (at 50.0 µM) it was 91.2% (active); in assay [4] (setting [7]), 96% (active); in assay [4] (setting [8]) it was 96% (active); in assay [4] (at 50.0 µM), 89.3% (active). Further, the growth inhibition in assay [5] (setting [7]) is 99% (active); in assay [5] (setting [8]), 96% (active); in assay [5] (at 50.0 µM), 89.5% (active); in assay [6] (setting [7]), 99% (active); in assay [6] (setting [8]), 95% (active); in assay [6] (at 50.0 µM), 39.5%.

Turning to `CC1(C)OC2C(COC(c3ccccc3)(c3ccccc3)c3ccccc3)OC(c3c[nH]c4c(N)ncnc34)C2O1` (stereo not given), the growth inhibition is 9% in assay [1] (setting [7]); 99% (active) in assay [1] (setting [8]); 98.9% (active) in assay [1] (at 50.0 µM); 40% in assay [2] (setting [7]); 99% (active) in assay [2] (setting [8]); 99.1% (active) in assay [2] (at 50.0 µM). Moreover, the growth inhibition in assay [3] (setting [7]) was -6%; in assay [3] (setting [8]), 99% (active); in assay [3] (at 50.0 µM), 99.2% (active); in assay [4] (setting [7]), -20%; in assay [4] (setting [8]), 99% (active); in assay [4] (at 50.0 µM) it was 97.7% (active). Further, the growth inhibition in assay [5] (setting [7]) was 10%; in assay [5] (setting [8]) it was 99% (active); in assay [5] (at 50.0 µM), 98.8% (active); in assay [6] (setting [7]) it was 25%; in assay [6] (setting [8]), 99% (active); in assay [6] (at 50.0 µM), 98.7% (active).

As to `Cc1ccc(Nc2ccc(O)c3c2C(=O)c2c(O)ccc(Nc4ccc(C)cc4)c2C3=O)cc1`, the growth inhibition in assay [1] (setting [7]) is 5%; in assay [1] (setting [8]), 4%; in assay [1] (at 50.0 µM) it was 10.3%; in assay [2] (setting [7]), 1%; in assay [2] (setting [8]), -1%; in assay [2] (at 50.0 µM), 7.15%. Besides, the growth inhibition in assay [3] (setting [7]) was 12%; in assay [3] (setting [8]), 14%; in assay [3] (at 50.0 µM) it was 12.8%; in assay [4] (setting [7]), 0%; in assay [4] (setting [8]) it was -1%; in assay [4] (at 50.0 µM), 72.5% (active). Also, the growth inhibition in assay [5] (setting [7]) is -2%; in assay [5] (setting [8]), -5%; in assay [5] (at 50.0 µM), -3.8%; in assay [6] (setting [7]), -2%; in assay [6] (setting [8]) it was -65%; in assay [6] (at 50.0 µM), 17.4%.

For `Cc1cc2cccnc2c2ncccc12`, the growth inhibition in assay [1] (setting [7]) was 34%; in assay [1] (setting [8]), 98% (active); in assay [1] (at 50.0 µM), 99% (active); in assay [2] (setting [7]), 9%; in assay [2] (setting [8]), 99% (active); in assay [2] (at 50.0 µM), 99.2% (active). Further, the growth inhibition in assay [3] (setting [7]) was 5%; in assay [3] (setting [8]), 98% (active); in assay [3] (at 50.0 µM), 99.1% (active); in assay [4] (setting [7]), -9%; in assay [4] (setting [8]), 98% (active); in assay [4] (at 50.0 µM), 97.5% (active). In addition, the growth inhibition in assay [5] (setting [7]) is 21%; in assay [5] (setting [8]) it was 99% (active); in assay [5] (at 50.0 µM) it was 99.3% (active); in assay [6] (setting [7]) it was 25%; in assay [6] (setting [8]), 99% (active); in assay [6] (at 50.0 µM) it was 98.7% (active).

For the molecule `C[C@@]1(CO)[C@H](O)CC[C@@]2(C)[C@H]1CC[C@H]1C[C@@H]3C[C@@]12CC[C@@]3(O)COC(=O)CN`, the growth inhibition in assay [1] (setting [7]) is 0%; in assay [1] (setting [8]), 65%; in assay [1] (at 50.0 µM), 97.3% (active); in assay [2] (setting [7]), -1%; in assay [2] (setting [8]), 98% (active); in assay [2] (at 50.0 µM), 57.1%. Moreover, the growth inhibition is -1% in assay [3] (setting [7]); 46% in assay [3] (setting [8]); 61.6% in assay [3] (at 50.0 µM); -12% in assay [4] (setting [7]); 49% in assay [4] (setting [8]); 22.9% in assay [4] (at 50.0 µM). The growth inhibition in assay [5] (setting [7]) was 11%; in assay [5] (setting [8]) it was 33%; in assay [5] (at 50.0 µM), 91.7% (active); in assay [6] (setting [7]), 6%; in assay [6] (setting [8]) it was 97% (active); in assay [6] (at 50.0 µM) it was 93.8% (active).

`Cc1cc(C)c(C#N)c(Sc2nc(C)c([N+](=O)[O-])c(C)c2C#N)n1`: the growth inhibition in assay [1] (setting [7]) was 56%; in assay [1] (setting [8]) it was 54%; in assay [1] (at 50.0 µM), 66.7%; in assay [2] (setting [7]) it was 37%; in assay [2] (setting [8]), 44%; in assay [2] (at 50.0 µM), 29.7%. The growth inhibition in assay [3] (setting [7]) is 49%; in assay [3] (setting [8]) it was 54%; in assay [3] (at 50.0 µM), 84.5% (active); in assay [4] (setting [7]), 41%; in assay [4] (setting [8]), 51%; in assay [4] (at 50.0 µM) it was 42.3%. The growth inhibition in assay [5] (setting [7]) is 51%; in assay [5] (setting [8]), 61%; in assay [5] (at 50.0 µM), 15%; in assay [6] (setting [7]) it was 57%; in assay [6] (setting [8]), 55%; in assay [6] (at 50.0 µM), 54.6%.

As for `COc1ccc2c(c1)C(OC)C1c3c(cc4c(c3-2)OCO4)CCN1C` (stereo not given), the growth inhibition is 24% in assay [1] (setting [7]); 52% in assay [1] (setting [8]); -23.1% in assay [1] (at 50.0 µM); 14% in assay [2] (setting [7]); 27% in assay [2] (setting [8]); -17.5% in assay [2] (at 50.0 µM). Further, the growth inhibition was 12% in assay [3] (setting [7]); 28% in assay [3] (setting [8]); -8.75% in assay [3] (at 50.0 µM); 22% in assay [4] (setting [7]); 28% in assay [4] (setting [8]); -1.45% in assay [4] (at 50.0 µM). Moreover, the growth inhibition was 28% in assay [5] (setting [7]); 35% in assay [5] (setting [8]); -6.05% in assay [5] (at 50.0 µM); 35% in assay [6] (setting [7]); 53% in assay [6] (setting [8]); 78.3% (active) in assay [6] (at 50.0 µM).

In the case of `CC1(O)CCCCCC1`, the growth inhibition is -13% in assay [1] (setting [7]); 74% (active) in assay [1] (setting [8]); 85% (active) in assay [1] (at 50.0 µM); -29% in assay [2] (setting [7]); 58% in assay [2] (setting [8]); 69.7% in assay [2] (at 50.0 µM). In addition, the growth inhibition in assay [3] (setting [7]) is -7%; in assay [3] (setting [8]) it was 54%; in assay [3] (at 50.0 µM), 88.2% (active); in assay [4] (setting [7]), 28%; in assay [4] (setting [8]) it was 68%; in assay [4] (at 50.0 µM), 77.7% (active). Besides, the growth inhibition in assay [5] (setting [7]) is 3%; in assay [5] (setting [8]), 74% (active); in assay [5] (at 50.0 µM), 84.2% (active); in assay [6] (setting [7]), 16%; in assay [6] (setting [8]), 91% (active); in assay [6] (at 50.0 µM), 71.1% (active).

The record behind these values is PubChem BioAssay (NCI).
